From PMC5540273 (PLoS ONE, 2017)

Assays:
Details in all cases: concentration: 1 μM,replicates: in singlicate; n = 1
HASPIN = test system: T1, HASPIN
T1 construct: gene GSG2

HCK = test system: HCK
HIPK1 = test system: HIPK1
HIPK2 = test system: HIPK2
HIPK3 = test system: HIPK3
HIPK4 = test system: HIPK4
HPK1 = test system: HPK1
HUNK = test system: HUNK
ICK = test system: ICK
IGF1R = test system: IGF1R
IKK-alpha = test system: T2, IKK-alpha
T2 construct: gene CHUK

IKK-beta = test system: T3, IKK-beta
T3 construct: gene IKBKB

IKK-epsilon = test system: T4, IKK-epsilon
T4 construct: gene IKBKE

INSRR = test system: INSRR
INSR = test system: INSR
IRAK1 = test system: IRAK1
IRAK3 = test system: IRAK3
IRAK4 = test system: IRAK4
ITK = test system: ITK
[1] = test system: JAK1(JH1domain-catalytic)
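Further: KINOMEscan kinase panel screen.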

| SMILES | %Inh (HASPIN) | %Inh (HCK) | %Inh (HIPK1) | %Inh (HIPK2) | %Inh (HIPK3) | %Inh (HIPK4) | %Inh (HPK1) | %Inh (HUNK) | %Inh (ICK) | %Inh (IGF1R) | %Inh (IKK-alpha) | %Inh (IKK-beta) | %Inh (IKK-epsilon) | %Inh (INSRR) | %Inh (INSR) | %Inh (IRAK1) | %Inh (IRAK3) | %Inh (IRAK4) | %Inh (ITK) | %Inh [1] |
| --- | --- | --- | --- | --- | --- | --- | --- | --- | --- | --- | --- | --- | --- | --- | --- | --- | --- | --- | --- | --- |
| COc1cc(Nc2nccc(N3CCC(NC(=O)c4cccc(C#N)c4)C3)n2)cc(OC)c1OC (centres unmarked) [GSK1379751] | 8% | 0% | 0% | 0% | 3% | 0% | 45% | 0% | 0% | 0% | 19% | 0% | 5% | 0% | 0% | 58% | 70% | 15% | 0% | 0% |
| Cc1nnc(-c2ccc3occ(-c4ccc(S(C)=O)cc4)c3n2)o1 (centres unmarked) | 6% | 0% | 46% | 0% | 0% | 0% | 0% | 0% | 0% | 10% | 0% | 0% | 0% | 0% | 0% | 0% | 0% | 0% | 8% | 8% |
| N#Cc1cccc(C(=O)NC2CCN(c3ccnc(Nc4ccc(F)cc4)n3)C2)c1 (centres unmarked) [GSK1379708] | 0% | 0% | 0% | 3% | 0% | 0% | 40% | 7% | 0% | 0% | 16% | 16% | 0% | 0% | 4% | 17% | 27% | 2% | 2% | 17% |
| Cc1ccc(C(=O)Nc2ccc(Oc3ccc4nc(NC(=O)C5CC5)cn4c3)c(F)c2)c(=O)n1-c1ccccc1 | 0% | 96.6% | 29% | 0% | 0% | 72% | 56% | 22% | 0% | 0% | 61% | 56% | 0% | 0% | 0% | 0% | 44% | 0% | 57% | 14% |
| O=C(NOCC1CC1)c1cc(Br)c(F)c(F)c1Nc1ccc(I)cc1Cl | 0% | 8% | 20% | 0% | 0% | 0% | 14% | 8% | 0% | 0% | 0% | 0% | 0% | 0% | 0% | 0% | 0% | 0% | 2% | 7% |
| CS(=O)c1ccc(-c2coc3ccc(-c4n[nH]c(=O)o4)cc23)cc1 (centres unmarked) | 50% | 0% | 99.6% | 100% | 99.6% | 93.6% | 1% | 11% | 29% | 13% | 8% | 0% | 0% | 1% | 17% | 55% | 0% | 28% | 0% | 1% |
| Cc1ccc(Nc2ccnc(Nc3ccc4c(c3)CS(=O)(=O)C4)n2)cc1O.Cl [GW579362] | 0% | 90% | 26% | 0% | 28% | 44% | 62% | 8% | 28% | 56% | 62% | 87% | 91% | 22% | 53% | 99.1% | 91% | 87% | 38% | 92.4% |
| C[C@@H]1CCN(C(=O)N2CCCC2)C[C@@H]1N(C)c1ncnc2[nH]ccc12 | 30% | 0% | 25% | 0% | 22% | 2% | 0% | 0% | 13% | 0% | 23% | 19% | 17% | 12% | 0% | 6% | 8% | 0% | 0% | 99.6% |
| COc1cccc(CNC(=O)NC2CCN(c3ccnc(Nc4cc(OC)c(OC)c(OC)c4)n3)C2)c1 (centres unmarked) [GSK1379765] | 11% | 12% | 0% | 34% | 36% | 0% | 38% | 0% | 13% | 0% | 21% | 24% | 36% | 96.4% | 0% | 73% | 86% | 27% | 20% | 13% |
| COc1cc2ncn(-c3cc(OCC4CCCCC4)c(C(N)=O)s3)c2cc1OC [GSK204559] | 0% | 0% | 9% | 0% | 0% | 68% | 39% | 0% | 0% | 5% | 0% | 2% | 0% | 0% | 14% | 0% | 12% | 9% | 13% | 0% |
| CCOC(=O)N1CCC(n2cnc(-c3ccc(F)cc3)c2-c2ccnc(N)n2)CC1 [SB-219952] | 0% | 0% | 37% | 17% | 15% | 0% | 5% | 0% | 70% | 0% | 0% | 0% | 0% | 0% | 0% | 10% | 19% | 11% | 0% | 0% |
| CCNCC(Cc1ccccc1)NC(=O)c1cc(Br)c(-c2ccnc3[nH]ccc23)s1.Cl.Cl (centres unmarked) [GSK1383280] | 88% | 0% | 46% | 18% | 48% | 92.5% | 51% | 0% | 18% | 23% | 3% | 33% | 19% | 0% | 0% | 42% | 36% | 17% | 14% | 36% |
| CC(C)S(=O)(=O)N1CCN(Cc2ccc3c(c2)nc(NC(=O)c2ccsc2)n3C[C@H](O)c2ccccc2)CC1 [GW635815] | 17% | 37% | 34% | 20% | 1% | 0% | 39% | 0% | 0% | 29% | 20% | 13% | 52% | 27% | 67% | 90% | 49% | 80% | 97.6% | 5% |
| Cl.c1ccc(Oc2ccc(Nc3ccnc4cc(-c5ccc(CN6CCNCC6)o5)ccc34)cc2)nc1 [GW567142] | 0% | 84% | 0% | 0% | 7% | 10% | 0% | 1% | 0% | 0% | 0% | 0% | 42% | 0% | 20% | 0% | 0% | 5% | 2% | 21% |
| CN1CCN(CCCNc2nccc(-c3c(-c4ccc(F)cc4)nn4cc(C(N)=O)ccc34)n2)CC1 [GW622475] | 0% | 8% | 5% | 0% | 27% | 0% | 13% | 6% | 12% | 0% | 0% | 0% | 39% | 0% | 2% | 29% | 0% | 11% | 10% | 5% |
| Cn1ccc2ncnc(Oc3ccc(NC(=O)Nc4cncc(C(F)(F)F)c4)c(Cl)c3)c21 | 0% | 14% | 10% | 0% | 0% | 0% | 0% | 0% | 0% | 0% | 0% | 0% | 0% | 0% | 0% | 0% | 0% | 0% | 0% | 0% |
| CCn1c(-c2nonc2N)nc2cncc(CNC3CCNCC3)c21.Cl [SB-747651] | 73% | 0% | 0% | 0% | 48% | 0% | 35% | 0% | 16% | 13% | 39% | 27% | 5% | 0% | 14% | 56% | 0% | 41% | 9% | 15% |
| Cc1n[nH]c2cc(Nc3ccnc(Nc4cccc(CN5CCOCC5)c4)n3)ccc12 [GW682569] | 20% | 25% | 0% | 0% | 26% | 3% | 24% | 0% | 0% | 0% | 0% | 25% | 38% | 0% | 7% | 79% | 89% | 87% | 1% | 48% |
| C[C@@H](Oc1cc(-n2cnc3ccc(-c4ccncc4)cc32)sc1C(N)=O)c1ccccc1Cl [GSK483724] | 87% | 0% | 33% | 19% | 59% | 69% | 64% | 0% | 45% | 19% | 7% | 13% | 24% | 0% | 0% | 49% | 81% | 17% | 22% | 0% |
| COC(=O)c1cccc(NC(=O)NC2CCN(c3ccnc(Nc4cc(OC)c(OC)c(OC)c4)n3)C2)c1 (centres unmarked) [GSK1379767] | 15% | 5% | 0% | 0% | 6% | 0% | 72% | 0% | 0% | 3% | 0% | 0% | 40% | 0% | 11% | 62% | 79% | 11% | 11% | 9% |
| O=C1NCCc2[nH]c(-c3ccncc3)cc21 | 100% | 20% | 91.5% | 97.2% | 95.5% |  | 7% | 0% | 29% | 0% | 88% | 40% | 2% | 0% | 8% | 98.6% | 0% | 0% | 0% | 6% |
